# Screening data as filed in PubChem.
# An excerpt weighted towards active compounds, which were near 1.7% of everything screened.
# FGF22 binding: shifts melting point of recombinant human FGF22. recombinant FGF22 thermal shift, SYPRO orange fluorescence; percent of sucrose octasulfate shift, DMSO zero. activity (Tm shift, normalised), % at 9.99 µM. hit rate 1.5% among 340,000;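 active = mean Tm shift, scaled 0 neutral to 100 positive control, at about 1.3% or above, every replicate too, limit read from the data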
# Target sequence (Q9HCT0 whole entry, looked up): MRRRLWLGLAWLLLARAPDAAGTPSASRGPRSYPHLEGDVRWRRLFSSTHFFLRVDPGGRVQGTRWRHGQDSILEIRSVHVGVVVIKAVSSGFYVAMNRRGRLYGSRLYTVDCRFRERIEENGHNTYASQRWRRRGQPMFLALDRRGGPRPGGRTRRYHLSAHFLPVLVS
# CFTR F508del cor: CFTR F508del correction in bronchial cells; activity (quench increase), % at 7.58 µM; CFBE cells, YFP halide quenching; stimulated with forskolin plus potentiator P3; % fluorescence drop versus neutral controls; hit rate 0.36% among 350,000;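 active = mean added fluorescence quench of at least 8% versus neutral control, with both replicates also reaching 8%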;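 note: cells transiently co-express mutant CFTR-F508del with the halide-sensitive YFP; corrector assay measuring rescue of mutant channel to the surface after 24 h compound exposure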
# Vif inh: HIV Vif inhibition. inhibition, % at 7.49 µM. hit rate 0.35% among 340,000. HEK293T cells, Vif self-association by quenched fluorescence, imaging, 24 h; in the data active = inhibition above about 50%, passing the limit was not always enough
# * = called active by the depositor; . = no result shown; + = active, no number.
SMILES,FGF22 binding,CFTR F508del cor,Vif inh
O=[N+]([O-])c1ccc(CSc2ccc(-c3ccccn3)nn2)cc1,0,-3,23
C[C@H]1CN([C@@H](C)CO)C(=O)c2cc(-c3cncnc3)cnc2O[C@@H]1CN(C)C(=O)c1ccccc1F,0,0,.
Cn1nnnc1SCC(=O)Nc1ncc(Cl)cc1Cl,0,-2,-9
O=C(NC(=S)NNC(=O)c1ccco1)c1ccc(Br)cc1,0,2,-24
NC(=O)C1CCN(C(=O)c2cc3c(s2)CCCC3)CC1,43*,-1,1
O=C(Nc1ccc(F)cc1)Nc1ccc(N2CCOCC2)c2nonc12,0,11*,2
O=C(N[C@@H]1CC[C@@H](CCNC(=O)C2CCOCC2)O[C@H]1CO)c1ccncc1,0,2,.
C/C(=N\NC(=O)CC#N)c1ccc(Oc2ccccc2)cc1,44*,-1,-6
CCC(=O)N1CC2(CN(Cc3ccc(Cl)cc3)C2)c2c(n(C)c3cc(OC)ccc23)[C@@H]1CO,0,3,.
COCC(=O)N1C[C@H](C)[C@H](OC)CN(C)C(=O)c2ccc(NC(=O)c3ccccc3)cc2OC[C@H]1C,0,0,.
COc1ncccc1C(=O)N1CCC(n2nccc2NC(=O)CC(C)C)CC1,0,2,8
Nc1ccccc1-c1ccccc1N,44*,-1,9
C[C@@H]1CCCCO[C@H](CN(C)S(=O)(=O)c2ccccc2)[C@H](C)CN([C@@H](C)CO)C(=O)c2cc(NS(C)(=O)=O)ccc2O1,0,0,.
CO[C@H]1CN(C)C(=O)c2cc(NC(=O)NC(C)C)ccc2OC[C@H](C)N(Cc2ccc(-c3ccccn3)cc2)C[C@H]1C,0,5,.
COc1ccc(CC(=O)Nc2ccccc2N2CCCC2)cc1,0,-1,-9
C[C@@H]1CN([C@H](C)CO)C(=O)c2cc(-c3cncnc3)cnc2O[C@@H]1CN(C)C(=O)Cc1ccccc1,0,3,.
O=C(COC(=O)c1cccc(S(=O)(=O)N2CCc3ccccc3C2)c1)NCc1ccco1,.,.,6
COc1ccc(C(=O)Nc2cccc(-c3nnc(-c4ccco4)o3)c2)cc1,.,.,-13
Cc1noc(C)c1S(=O)(=O)Nc1ccc2c(c1)C(=O)N([C@@H](C)CO)C[C@H](C)[C@H](CN(C)C)O2,0,4,.
CCOC(=O)C1(Cc2cccc(F)c2)CCN(C(=O)C2CCOCC2)CC1,0,3,25
CC1CN(C)C(C)C/C1=N\Oc1ccc([N+](=O)[O-])cc1 (stereo not drawn),0,0,4
OC[C@@H]1CN(Cc2ccc(-c3ccccc3)cc2)C[C@H](n2cnc3c(NC4CC4)ncnc32)O1,0,8.6*,-11
CCOc1ccc(/C=C(\C#N)C(=O)Nc2cccnc2)cc1,.,.,-2
CCOC(=O)c1c2ccc(OCC(=O)NN)cc2n2ccccc12,43*,2,3
O=C(CSc1nc(O)cc(=O)n1-c1ccccc1)Nc1ccc2c3c(cccc13)CC2,43*,-2,6
SMILES,FGF22 binding,CFTR F508del cor,Vif inh
COc1ccc(S(=O)(=O)Nc2ccc3c(c2)C(=O)N([C@@H](C)CO)C[C@@H](C)[C@@H](CN(C)Cc2ccccc2)OCCCC[C@H](C)O3)cc1,0,3,.
O=C(Nc1c2c(nc3ccccc13)CCCC2)c1ccccc1Cl,44*,-1,-4
C[C@@H]1CN([C@@H](C)CO)C(=O)c2cc(/C=C/c3ccccc3)cnc2O[C@H]1CN(C)C(=O)CN1CCOCC1,0,-5,.
COc1ccc(/C=N/NC(=O)c2cccc(NC(=O)c3ccccc3Cl)c2)cc1OC,43*,0,4
Cc1ccc(C23CC4CC(CC(C(=O)NC(C)C)(C4)C2)C3)cc1,0,2,-1
CC(NC(=O)CSc1nc2c(c(C(F)(F)F)n1)CCc1ccccc1-2)c1ccccc1 (stereo not drawn),.,.,63*
NCC[C@@H]1CC[C@@H](NC(=O)Nc2ccc(F)cc2)[C@@H](CO)O1,0,1,.
CC(C)Cc1nn2c(N)c(/C=C3\C=Nc4ccccc43)c(=O)nc2s1,1.5*,3,1
O=C(Nc1ccc2c(c1)[C@H]1C[C@H](CC(=O)N3CCCCC3)O[C@@H](CO)[C@H]1O2)C1CCC1,0,2,.
C[C@@H]1CCCCO[C@H](CN(C)S(=O)(=O)c2ccc(Cl)cc2)[C@H](C)CN([C@@H](C)CO)C(=O)c2cc(NC(=O)CCCN(C)C)ccc2O1,0,3,.
O=C(Nc1ccccc1C(=O)NC(Cc1ccc(O)cc1)C(=O)O)c1ccccc1 (stereo not drawn),44*,-3,23
CCC(=O)N1CCCCN2[C@H](CO)[C@H](c3ccc(-c4cccnc4)cc3)[C@@H]2C1,0,-1,.
CN(C)S(=O)(=O)c1ccc(C(=O)NC(=O)CSc2ccccc2)cc1,.,.,-2
COc1ccc(OC)c(/C=C/c2nc3ccccc3[nH]c2=O)c1,0,0,+
COC(=O)\C(C(C)=O)=C(/C=C/C=C/N(C)C)N(C)C,.,.,62*
COc1ccc(NC(=O)c2ccccn2)cc1S(=O)(=O)N1CCOCC1,0,-2,0
CCCc1nn2c(N)c(/C=C3\C=Nc4ccccc43)c(=O)nc2s1,0,-1,-1
C[C@H]1CN([C@@H](C)CO)C(=O)c2cccc(NC(=O)c3ccc(-c4nccs4)cc3)c2O[C@H]1CN(C)C(=O)Nc1ccccc1,0,3,.
COc1ccccc1/C=C/C(=O)NCC(=O)N/N=C/c1ccccc1[N+](=O)[O-],0,-1,-4
Nc1cc(=O)[nH]c(SCc2ccccc2)n1,0,2,2
O=C(NCc1ccccc1)C(c1ccncc1)n1c(=O)c(-c2cc3ccccc3[nH]2)nc2ccccc21 (stereo not drawn),0,-1,.
O=C(C[C@@H]1C=C[C@H](NC(=O)Nc2cc(F)ccc2F)[C@@H](CO)O1)Nc1ccc(-c2ccccc2)cc1,1,2,.
CN(C)C(=O)c1ccc(-c2ccc3c(c2)[C@H]2[C@H](CCN2C(=O)c2ccccc2F)[C@H](CO)N3)cc1,.,5,.
Cc1c(Cl)cccc1NC(=O)CNC(=O)C1CC(=O)N(C2CCCC2)C1 (stereo not drawn),0,2,-3
CC1=CC(C)C2(CO)COC(c3cccnc3)C1C2C (stereo not drawn),43*,1,0
SMILES,FGF22 binding,CFTR F508del cor,Vif inh
O=C(NCc1ccc2c(c1)OCO2)c1ccc(Br)cc1,0,-2,-1
CO[C@H](CN(C)S(=O)(=O)c1ccc(Cl)cc1)[C@@H](C)CN(C(=O)Nc1ccccc1F)[C@@H](C)CO,0,0,.
COc1ccc(C(=O)c2ccc(N(C)C)cc2)c(OC)c1,0,11*,-3
[O-][N+](=Cc1ccccc1)CC1(O)CCCCC1,43*,2,-1
COc1cc(/C=C/C(=O)OCC(=O)N(C)Cc2ccccc2)ccc1O,0,-4,51*
O=C(C[C@H]1C[C@@H]2c3cc(NC(=O)CC4CC4)ccc3O[C@@H]2[C@@H](CO)O1)NCc1ccccn1,0,2,.
C[C@]12CC[C@@H]3c4ccc(O)cc4CC[C@H]3[C@@H]1CCC2=O,0,3,5
O=C(Nc1ccc2c(c1)[C@H]1C[C@H](CC(=O)N3CCOCC3)O[C@H](CO)[C@H]1O2)C1CCOCC1,0,-1,.
O=C(COC(=O)Cc1ccc(Br)cc1)NC1CCCC1,43*,1,18
C[C@@H]1CN([C@H](C)CO)C(=O)Cc2cc(N(C)C)ccc2O[C@@H]1CN(C)Cc1ccc(-c2ccccc2)cc1,0,1,.
CSc1ncccc1C(=O)OCC(=O)NC(C)(C)C,0,-1,52*
O=C(Cc1ccccc1)N1CCN=C1SCc1cccc([N+](=O)[O-])c1,43*,-1,9
